# Results filed as inconclusive are left out. Entries that show only a call come without a potency. Unmarked numbers belong to inactive results. Active and inactive are the calls of the source. The call rests on the fitted dose curve; in most records, active means well fitted curve in the direction sought with a large enough effect; inconclusive means small, poorly fitted or top-dose-only effect, or another doubt; inactive means no such curve, though single readings can be large; an effect the other way counts as inactive or inconclusive.
# How the values were obtained:
# [1] = qHTS of pediatric cancer cell lines to identify multiple opportunities for drug repurposing: Primary screen for A673 cells (AID 1347092); further: nearly all actives have a fitted effect of over 45% in size
# Method in brief: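 Luminescence from CellTiter-Glo, taken after 15 min at room temperature, served as the proxy for metabolically active cells following 48 h treatment. Both potency and efficacy were taken from curves fitted to the titration data.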
# [2] = qHTS of pediatric cancer cell lines to identify multiple opportunities for drug repurposing: Primary screen for SK-N-MC cells (AID 1347093); further: series mostly up to about 46 µM
# Method in brief: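 Metabolically active cells were quantified by ATP-dependent luminescence (CellTiter-Glo, 15 min at room temperature) following 48 h treatment. Cells had been plated at 500-1,000 per well and settled for 5 h beforehand.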
# [3] = qHTS of pediatric cancer cell lines to identify multiple opportunities for drug repurposing: Primary screen for BT-37 cells (AID 1347094); further: series mostly up to about 57 µM
# Method in brief: (§1)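 Phenotypic viability qHTS, 48 h compound exposure, CellTiter-Glo luminescence read-out; multi-concentration dosing so that potency and efficacy derive directly from the primary screen's curves.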
# [4] = qHTS of pediatric cancer cell lines to identify multiple opportunities for drug repurposing: Primary screen for NB-EBc1 cells (AID 1347095)
# Method in brief: as §1
# [5] = qHTS of pediatric cancer cell lines to identify multiple opportunities for drug repurposing: Primary screen for U-2 OS cells (AID 1347096); further: nearly all actives have a fitted effect of over 50% in size
# Method in brief: (§2)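 Viability after 48 h compound treatment at 37C, 500-1,000 cells/well, read as ATP luminescence with CellTiter-Glo. Primary screens used 11-point (MIPE, 0.78 nM-46 µM) or 8-point (NPC, 0.59 nM-46 µM) final concentrations; follow-up screens used 11-point dilutions.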
# [6] = qHTS of pediatric cancer cell lines to identify multiple opportunities for drug repurposing: Primary screen for Saos-2 cells (AID 1347097); further: nearly all actives have a fitted effect of over 40% in size
# Method in brief: as §1
# [7] = qHTS of pediatric cancer cell lines to identify multiple opportunities for drug repurposing: Primary screen for SK-N-SH cells (AID 1347098);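 further: DMSO served as neutral control and bortezomib at 2.3 µM as positive control; nearly all actives have a fitted effect of over 65% in size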
# Method in brief: (§3)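 Cells (500-1,000/well) rested 5 h, then received compounds for 48 h; metabolically active cells were measured by CellTiter-Glo luminescence. Final concentrations spanned up to 46 µM (MIPE, 11-point) or 0.59 nM-46 µM (NPC, 8-point) in primary screens, 11-point in follow-ups.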
# [8] = qHTS of pediatric cancer cell lines to identify multiple opportunities for drug repurposing: Primary screen for NB1643 cells (AID 1347099); further: nearly all actives have a fitted effect of over 50% in size
# Method in brief: as §1
# [9] = qHTS of pediatric cancer cell lines to identify multiple opportunities for drug repurposing: Primary screen for LAN-5 cells (AID 1347100)
# Method in brief: as §2
# [10] = qHTS of pediatric cancer cell lines to identify multiple opportunities for drug repurposing: Primary screen for BT-12 cells (AID 1347101); further: nearly all actives have a fitted effect of over 25% in size
# Method in brief: as §3
# [11] = qHTS of pediatric cancer cell lines to identify multiple opportunities for drug repurposing: Primary screen for Rh18 cells (AID 1347102); further: nearly all actives have a fitted effect of over 65% in size
# Method in brief: as §2
# [12] = qHTS of pediatric cancer cell lines to identify multiple opportunities for drug repurposing: Primary screen for OHS-50 cells (AID 1347103); further: nearly all actives have a fitted effect of over 40% in size
# Method in brief: as §3
# [13] = qHTS of pediatric cancer cell lines to identify multiple opportunities for drug repurposing: Primary screen for RD cells (AID 1347104); further: nearly all actives have a fitted effect of over 55% in size
# Method in brief: as §1
# [14] = qHTS of pediatric cancer cell lines to identify multiple opportunities for drug repurposing: Primary screen for MG 63 (6-TG R) cells (AID 1347105); further: nearly all actives have a fitted effect of over 50% in size
# Method in brief: as §1
# [15] = qHTS of pediatric cancer cell lines to identify multiple opportunities for drug repurposing: Primary screen for control Hh wild type fibroblast cells (AID 1347106);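 further: series mostly up to about 46 µM; a drop in luminescence marks cytotoxicity and a rise apparent proliferation; nearly all actives have a fitted effect of over 55% in size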
# Method in brief: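 Cells (500-1,000/well) in growth media were settled 5 h at 37 degrees C, then given compounds for 48 h. Viability was read as CellTiter-Glo luminescence. Primary runs used MIPE at 11 points (0.78 nM-46 µM) and NPC at 8 points (0.59 nM-46 µM); follow-ups used 11 points.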
# [16] = qHTS of pediatric cancer cell lines to identify multiple opportunities for drug repurposing: Primary screen for Rh30 cells (AID 1347107); further: series mostly up to about 46 µM; nearly all actives have a fitted effect of over 75% in size
# Method in brief: as §2
# [17] = qHTS of pediatric cancer cell lines to identify multiple opportunities for drug repurposing: Primary screen for Rh41 cells (AID 1347108);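 further: series mostly up to about 46 µM; luminescence drop marks cytotoxic hits; nearly all actives have a fitted effect of over 70% in size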
# Method in brief: as §1
# [18] = qHTS of pediatric cancer cell lines to identify multiple opportunities for drug repurposing: Confirmatory screen for NB1643 cells (AID 1347109); further: nearly all actives have a fitted effect of over 45% in size
# Method in brief: as §2
# [19] = qHTS of pediatric cancer cell lines to identify multiple opportunities for drug repurposing: Confirmatory screen for A673 cells (AID 1347110); further: nearly all actives have a fitted effect of over 65% in size
# Method in brief: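 qHTS titration format: primary MIPE 0.78 nM-46 µM (11 pts), NPC 0.59 nM-46 µM; confirmation 11 pts. 48 h, CTG luminescence.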
# [20] = qHTS of pediatric cancer cell lines to identify multiple opportunities for drug repurposing: Confirmatory screen for SK-N-MC cells (AID 1347111);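 further: potency means the concentration at half of the fitted maximal effect; cells exposed to compound for 48 h before the readout; nearly all actives have a fitted effect of over 70% in size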
# Method in brief: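 SK-N-MC cells at 500-1,000 cells/well in growth media were pre-incubated 5 h, then exposed to compounds at 11-point dilutions for 48 h at 37 degrees C, 5% CO2. Viability was read as CellTiter-Glo luminescence.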
compound,measurement,setting,value
O=C1OC2(c3ccc(O)cc3Oc3cc(O)ccc32)c2ccccc21,Potency,[1],inactive
same,Potency,[2],inactive
same,Potency,[3],inactive
same,Potency,[4],inactive
same,Potency,[5],inactive
same,Potency,[6],inactive
same,Potency,[7],inactive
same,Potency,[8],inactive
same,Potency,[9],inactive
same,Potency,[10],inactive
same,Potency,[11],inactive
same,Potency,[12],inactive
same,Potency,[13],inactive
same,Potency,[14],inactive
same,Potency,[15],inactive
same,Potency,[16],inactive
same,Potency,[17],inactive
C[C@]12CCC(=O)C=C1CC[C@H]1[C@@H]3CC[C@](O)(C(=O)CO)[C@@]3(C)C[C@H](O)[C@@]12F,Potency,[1],inactive
same,Potency,[2],inactive
same,Potency,[3],inactive
same,Potency,[4],inactive
same,Potency,[5],inactive
same,Potency,[6],inactive
same,Potency,[7],inactive
same,Potency,[8],inactive
same,Potency,[9],inactive
same,Potency,[10],inactive
same,Potency,[11],inactive
same,Potency,[12],inactive
same,Potency,[13],inactive
same,Potency,[14],inactive
same,Potency,[15],inactive
same,Potency,[16],inactive
same,Potency,[17],inactive
same,Potency,[18],inactive
same,Potency,[19],inactive
NC(CO)(CO)CO,Potency,[1],inactive
same,Potency,[2],inactive
same,Potency,[3],inactive
same,Potency,[4],inactive
same,Potency,[5],inactive
same,Potency,[6],inactive
same,Potency,[7],inactive
same,Potency,[8],inactive
same,Potency,[9],inactive
same,Potency,[10],inactive
same,Potency,[11],inactive
same,Potency,[12],inactive
same,Potency,[13],inactive
same,Potency,[14],inactive
same,Potency,[15],inactive
same,Potency,[16],inactive
same,Potency,[17],inactive
same,Potency,[18],inactive
same,Potency,[19],inactive
same,Potency,[20],8.27 µM (active)
CN(C)CC/C=C1/c2ccccc2COc2ccc(CC(=O)O)cc21,Potency,[1],inactive
same,Potency,[2],inactive
same,Potency,[3],inactive
same,Potency,[4],inactive
same,Potency,[5],inactive
same,Potency,[6],inactive
same,Potency,[7],inactive
same,Potency,[8],inactive
same,Potency,[9],inactive
same,Potency,[10],inactive
same,Potency,[11],inactive
same,Potency,[12],inactive
same,Potency,[13],inactive
same,Potency,[14],inactive
same,Potency,[15],inactive
same,Potency,[16],inactive
same,Potency,[17],inactive
NC[C@H]1O[C@H](O[C@H]2[C@H](O[C@@H]3O[C@H](CO)[C@@H](O)[C@H]3O)C(O)[C@H](N)C[C@@H]2N)[C@H](N)[C@@H](O)[C@@H]1O (some centres undefined),"activity change, negative = cytotoxic",[1],-0.207% [at 9.22 µM]
same,"activity change, negative = cytotoxic",[2],-3.87% [at 9.22 µM]
same,"activity change, negative = cytotoxic",[3],10.7% [at 11.5 µM]
same,"activity change, negative = cytotoxic",[4],28.9% [at 9.22 µM]
same,"activity change, negative = cytotoxic",[5],11.5% [at 9.22 µM]
same,"activity change, negative = cytotoxic",[6],-4.84% [at 9.22 µM]
same,"activity change, negative = cytotoxic",[7],19.9% [at 11.4 µM]
same,"activity change, negative = cytotoxic",[8],0% [at 9.22 µM]
same,"activity change, negative = cytotoxic",[9],25.3% [at 9.22 µM]
same,"activity change, negative = cytotoxic",[10],7.42% [at 11.5 µM]
same,"activity change, negative = cytotoxic",[11],31.2% [at 9.22 µM]
same,"activity change, negative = cytotoxic",[12],7.33% [at 11.5 µM]
same,"activity change, negative = cytotoxic",[13],14% [at 9.22 µM]
same,"activity change, negative = cytotoxic",[14],-2.08% [at 9.22 µM]
same,"activity change, negative = cytotoxic",[15],-1.08% [at 9.22 µM]
same,"activity change, negative = cytotoxic",[16],23.6% [at 9.22 µM]
same,"activity change, negative = cytotoxic",[17],34.8% [at 9.22 µM]
CCC(=O)c1c(O)cc(O)cc1O,Potency,[1],inactive
same,Potency,[2],inactive
same,Potency,[3],inactive
same,Potency,[4],inactive
same,Potency,[5],inactive
same,Potency,[6],inactive
same,Potency,[7],inactive
same,Potency,[8],inactive
same,Potency,[9],inactive
same,Potency,[10],inactive
same,Potency,[11],inactive
same,Potency,[12],inactive
same,Potency,[13],inactive
same,Potency,[14],inactive
same,Potency,[15],inactive
same,Potency,[16],inactive
same,Potency,[17],inactive
Cc1ccc(Nc2c(F)cccc2Cl)c(CC(=O)O)c1,Potency,[1],inactive
same,Potency,[2],inactive
same,Potency,[3],inactive
same,Potency,[4],inactive
same,Potency,[5],inactive
same,Potency,[6],inactive
same,Potency,[7],inactive
same,Potency,[8],inactive
same,Potency,[9],inactive
same,Potency,[10],inactive
same,Potency,[11],inactive
same,Potency,[12],inactive
same,Potency,[13],inactive
same,Potency,[14],inactive
same,Potency,[15],inactive
same,Potency,[16],inactive
same,Potency,[17],inactive
Cc1cccn2c(=O)c(-c3nnn[nH]3)cnc12,Potency,[1],inactive
same,Potency,[2],inactive
same,Potency,[3],inactive
same,Potency,[4],inactive
same,Potency,[5],inactive
same,Potency,[6],inactive
same,Potency,[7],inactive
same,Potency,[8],inactive
same,Potency,[9],inactive
same,Potency,[10],inactive
same,Potency,[11],inactive
same,Potency,[12],inactive
same,Potency,[13],inactive
same,Potency,[14],inactive
same,Potency,[15],inactive
same,Potency,[16],inactive
same,Potency,[17],inactive
Cc1c(F)c(N2CCNC(C)C2)cc2c1c(=O)c(C(=O)O)cn2C1CC1 (centres undefined),Potency,[1],inactive
same,Potency,[2],inactive
same,Potency,[3],inactive
same,Potency,[4],inactive
same,Potency,[5],inactive
same,Potency,[6],inactive
same,Potency,[7],inactive
same,Potency,[8],inactive
same,Potency,[9],inactive
same,Potency,[10],inactive
same,Potency,[11],inactive
same,Potency,[12],inactive
same,Potency,[13],inactive
same,Potency,[14],inactive
same,Potency,[15],inactive
same,Potency,[16],inactive
same,Potency,[17],inactive
O=c1ccc2ccccc2o1,Potency,[1],inactive
same,Potency,[2],inactive
same,Potency,[3],inactive
same,Potency,[4],inactive
same,Potency,[5],inactive
same,Potency,[6],inactive
same,Potency,[7],inactive
same,Potency,[8],inactive
same,Potency,[9],inactive
same,Potency,[10],inactive
same,Potency,[11],inactive
same,Potency,[12],inactive
same,Potency,[13],inactive
same,Potency,[14],inactive
same,Potency,[15],inactive
same,Potency,[16],inactive
same,Potency,[17],inactive
C[C@H](O)C(=O)Nc1c(I)c(C(=O)NC(CO)CO)c(I)c(C(=O)NC(CO)CO)c1I,Potency,[1],inactive
same,Potency,[2],inactive
same,Potency,[3],inactive
same,Potency,[4],inactive
same,Potency,[5],inactive
same,Potency,[6],inactive
same,Potency,[7],inactive
same,Potency,[8],inactive
same,Potency,[9],inactive
same,Potency,[10],inactive
same,Potency,[11],inactive
same,Potency,[12],inactive
same,Potency,[13],inactive
same,Potency,[14],inactive
same,Potency,[15],inactive
same,Potency,[16],inactive
same,Potency,[17],inactive
CCN1CCN(c2cc3c(cc2F)c(=O)c(C(=O)O)cn3C2CC2)CC1,Potency,[1],inactive
same,Potency,[2],inactive
same,Potency,[3],inactive
same,Potency,[4],inactive
same,Potency,[5],inactive
same,Potency,[6],inactive
same,Potency,[7],inactive
same,Potency,[8],inactive
same,Potency,[9],inactive
same,Potency,[10],inactive
same,Potency,[11],inactive
same,Potency,[12],inactive
same,Potency,[13],inactive
same,Potency,[14],inactive
same,Potency,[16],inactive
same,Potency,[17],inactive
CC1(C)OC[C@@H](COC(=O)CCc2ccc(OC[C@@H](O)CNCCNC(=O)N3CCOCC3)cc2)O1,Potency,[1],inactive
same,Potency,[2],inactive
same,Potency,[3],inactive
same,Potency,[4],inactive
same,Potency,[5],inactive
same,Potency,[6],inactive
same,Potency,[7],inactive
same,Potency,[8],inactive
same,Potency,[9],inactive
same,Potency,[10],inactive
same,Potency,[11],inactive
same,Potency,[13],inactive
same,Potency,[14],inactive
same,Potency,[15],inactive
same,Potency,[16],inactive
same,Potency,[17],inactive
